Test results taken from PubChem BioAssay (NCATS).
Inconclusive results are not listed. Calls of active or inactive are those of the source. Unless noted, the call rests on the fitted dose curve; in most records, active means well fitted curve in the direction sought with a large enough effect; inconclusive means small, poorly fitted or top-dose-only effect, or another doubt; inactive means no such curve, though single readings can be large; an effect the other way counts as inactive or inconclusive.

Legend:
[1] = target: Glucocorticoid receptor (Homo sapiens) (UniProt P04150); test: qHTS assay for small molecule agonists of glucocorticoid receptor signaling (AID 588532; active means well fitted curve in the direction sought with a large enough effect in the signal ratio, with a control signal flat; the % refers to the signal ratio;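 further: 100% = dexamethasone at 0.1 µM and 0% = DMSO only wells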); conditions: HeLa MMTV-bla, beta-lactamase ratio, agonist, 18 h; stronger effect = higher value; percent of dexamethasone control, DMSO zero
Summary of the method: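 MMTV-bla HeLa beta-lactamase reporter cells in 1% charcoal/dextran FBS medium, compounds up to 92 uM for 18 h at 37 C, CCF4 readout; normalized to 0.1 uM dexamethasone (100%), EC50 and efficacy from Hill fits.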

[2] = target: Glucocorticoid receptor (Homo sapiens) (UniProt P04150); test: qHTS assay for small molecule antagonists of glucocorticoid receptor signaling (AID 588533; active means well fitted inhibition curve with a large enough effect in the signal ratio, with a control signal flat, not every such curve was filed as active; the % refers to the signal ratio;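 further: cells stimulated with 2 nM dexamethasone as agonist; on the % scale 0 is the no-effect control and ±100 the full control effect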); conditions: HeLa MMTV-bla, GRE beta-lactamase ratio, antagonist mode, 18 h; series mostly up to 76.8 µM
Summary of the method: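 Antagonist-mode qHTS: compound titrations added to GRE-bla HeLa cells, then dexamethasone 2 nM final; 18 h, 37 C. CCF4 FRET fluorescence normalized to dexamethasone and DMSO; IC50 from Hill fit.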

[3] = qHTS assay for small molecule antagonists of peroxisome proliferator-activated receptor delta signaling (AID 588535; active means well fitted inhibition curve with a large enough effect in the signal ratio, with a control signal flat, not every such curve was filed as active; the % refers to the signal ratio;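 on max response: cells co-treated with a PPAR-delta agonist as stimulator during compound exposure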); conditions: HEK293T PPARd-UAS-bla, beta-lactamase FRET ratio, 18 h; 460 nm channel
Summary of the method: (§1)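 Beta-lactamase reporter read-out (405 nm excitation, 460/530 nm emission) after CCF4 loading for 2 hrs at RT. HEK293T PPAR-delta-UAS-bla cells, 2% charcoal/dextran FBS, compounds for 18 hrs at 37 C. Hill fit gave IC50 and efficacy.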

[4] = target: Peroxisome proliferator-activated receptor delta (Homo sapiens) (UniProt Q03181); test: as above; conditions: HEK293T PPARd-UAS-bla, beta-lactamase FRET ratio, 18 h; series mostly up to 76.7 µM
Summary of the method: as §1

[5] = target: Vitamin D3 receptor (Homo sapiens) (UniProt P11473); test: qHTS assay for small molecule agonists of vitamin D receptor signaling (AID 588543; calls by dose curve;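 further: 0% = DMSO basal and 100% = reference agonist control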); conditions: HEK293T VDR-UAS-bla, beta-lactamase ratio, 16 h; series mostly up to 76.8 µM
Summary of the method: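 Reporter cells (HEK293T, VDR-UAS-bla) were seeded in medium with 2% charcoal-stripped serum and incubated 5 h, then compounds in concentration series were added for 16 h at 37 °C. Stimulation was scaled between DMSO basal and 50 nM 1α,25-dihydroxyvitamin D3.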

[6] = target: Thyroid hormone receptor beta (Homo sapiens) (UniProt P10828); test: qHTS assay for small molecule agonists of thyroid hormone receptor beta signaling (AID 588545; calls by dose curve); conditions: TR-UAS-bla GripTite HEK 293, beta-lactamase ratio, agonist mode, 18 h; series mostly up to 76.7 µM
Summary of the method: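 Agonist-mode beta-lactamase reporter assay, HEK 293 cells, 2% charcoal/dextran FBS; cells plated 4 hrs, compound 18 hrs at 37 C, CCF4 2 hrs RT. Normalized to 10 nM T3 (100%) and DMSO (0%); Hill fit gives EC50, efficacy.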

[7] = qHTS assay for small molecule antagonists of retinoid X receptor alpha signaling (AID 588546; active means well fitted inhibition curve with a large enough effect in the signal ratio, with a control signal flat, not every such curve was filed as active; the % refers to the signal ratio; further: potency means the concentration at half of the fitted maximal effect;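 on max response: cells stimulated with 9-cis-retinoic acid as agonist; on the % scale 0 is the no-effect control and ±100 the full control effect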); conditions: HEK293T RXRa-UAS-bla, beta-lactamase ratio, antagonist mode; measured here: W530 green channel, cytotoxicity proxy
Summary of the method: (§2)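 Beta-lactamase reporter inhibition, read as CCF4 fluorescence ratio (ex 405, em 460/530 nm) after 2 h at RT. HEK293T UAS-bla cells, 2500/well, were stimulated with 9-cis-RA at 500 or 100 nM final alongside test compound for 18 h at 37 C.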

[8] = target: Retinoic acid receptor RXR-alpha (Homo sapiens) (UniProt P19793); test: as above; conditions: HEK293T RXRa-UAS-bla, beta-lactamase ratio, antagonist mode
Summary of the method: as §2

[9] = qHTS assay for small molecule activators of the p53 signaling pathway (AID 651743; active means well fitted activation curve with a large enough effect in the signal ratio, not every such curve was filed as active; the % refers to the signal ratio; further: % of control where 0% means no effect); conditions: HCT-116 p53RE-bla, beta-lactamase FRET ratio, 16 h; activation: stronger effect = higher value
Summary of the method: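 Reporter: beta-lactamase driven by p53 response elements, stably integrated in HCT-116 cells. Cells seeded at 4,000/well, 5 h preincubation, compound (DMSO) 16 h at 37 C; B/G FRET substrate 2 h RT; fluorescence intensity read.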

[10] = qHTS assay for environmental chemicals that activate the Aryl hydrocarbon Receptor (AhR) signaling pathway (AID 651777); conditions: 1A2-DRE human hepatoma cells, luciferase, 24 h; activation: stronger effect = higher value; further: % of control where 0% means no effect; nearly all actives have a fitted effect of over 15% in size
Summary of the method: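 Luminescence (One-Glo, 30 min, room temperature) reports AhR-driven luciferase in stably transfected human hepatoma cells bearing DRE and CYP1A2 promoter. Cells (1,200/well) were treated with compound for 24 hr at 37 C in qHTS format.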

[11] = target: Peroxisome proliferator-activated receptor alpha (Homo sapiens) (UniProt Q07869); test: qHTS assay for small molecule agonists of the peroxisome proliferator-activated receptor alpha (PPARalpha) signaling pathway (AID 651778); conditions: PathHunter PPARalpha complementation, chemiluminescence, 6 h; max response: stronger effect = higher value; further: % of control where 0% means no effect
Summary of the method: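 Enzyme-fragment complementation assay in which ligand-bound PPARalpha translocates and forms an active enzyme that generates chemiluminescence. Cells were plated overnight, exposed to compound for 6 hr at 37 C, and then given detection reagent for 60 min at room temperature.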

[12] = qHTS assay for cell viability of HEK293 cells (AID 743288); conditions: ATP luminescence (CellTiter-Glo), 18 h; max response: stronger effect = lower value; further: on the % scale 0 is the no-effect control and ±100 the full control effect; nearly all actives have a fitted effect of over 50% in size
Summary of the method: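 Viable-cell counts were inferred from luciferase-based ATP content in HEK293 cells seeded at 2,000/well, pre-incubated ≥5 h, then dosed with DMSO-solubilised compounds for 18 h at 37 C.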

[13] = qHTS assay for cell viability of the p53RE-bla HCT-116 cell line (AID 743292); conditions: p53RE-bla HCT-116 viability, ATP luminescence, 16 h; series mostly up to 95 µM; further: on the % scale 0 is the no-effect control and ±100 the full control effect; nearly all actives have a fitted effect of over 55% in size
Summary of the method: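 ATP-based luminescent viability (CellTiter-Glo, 30 min RT) after 16 h compound treatment at 37 C of p53RE-bla HCT-116 cells, seeded at 4,000 cells/well and rested 5 h before dosing.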

[14] = target: Nuclear receptor subfamily 1 group I member 2 (Rattus norvegicus) (UniProt Q9R1A7); test: qHTS assay for small molecule activators of the rat pregnane X receptor (rPXR) signaling pathway (AID 651751; call rule not given here; further: 0% is about no effect); conditions: rPXR reporter cells, luciferase (One-Glo), 24 h
[15] = qHTS assay for small molecule activators of the human pregnane X receptor (PXR) signaling pathway (AID 720659; call rule not given here; further: 0% is about no effect); conditions: DPX-2 HepG2 CYP3A4-luciferase, 24 h; series mostly up to 92.3 µM
[16] = target: Peroxisome proliferator-activated receptor gamma (Homo sapiens) (UniProt P37231); test: qHTS assay for small molecule agonists of peroxisome proliferator-activated receptor gamma signaling (AID 588536; active means well fitted curve in the direction sought with a large enough effect in the signal ratio, with a control signal flat, not every such curve was filed as active; the % refers to the signal ratio;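 further: 0% = DMSO basal wells and 100% = rosiglitazone at 2 µM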); conditions: HEK293 PPARg-UAS-bla, beta-lactamase ratio, 16 h, percent of rosiglitazone response, DMSO as zero; series mostly up to 76.7 µM
Summary of the method: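 Cells were plated and held 6–6.5 h at 37 C, then compounds were added as a titration series. After a further 16 h, CCF4 dye was loaded for 2 h at room temperature and emission at 460/530 nm recorded.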

[17] = qHTS assay for small molecule agonists of retinoid X receptor alpha signaling (AID 588544; calls by dose curve;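 on activation: 0% = DMSO basal wells and 100% = reference agonist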); conditions: HEK293T RXRa-UAS-bla, beta-lactamase reporter, 18 h; 530 nm emission
[18] = target: Retinoic acid receptor RXR-alpha (Homo sapiens) (UniProt P19793); test: as above; conditions: HEK293T RXRa-UAS-bla, beta-lactamase reporter, 18 h; series mostly up to 76.7 µM
[19] = qHTS assay for small molecule agonists of the antioxidant response element (ARE) signaling pathway measured by Nrf2-dependant transcriptional activity (AID 720636; active means well fitted curve in the direction sought with a large enough effect in the repeat runs; an effect the other way counts as inactive or inconclusive; further: % of control where 0% means no effect); conditions: ARE-luc HepG2, Nrf2 luciferase reporter, 16 h; series mostly up to 92.4 µM
Summary of the method: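 Nrf2-dependent transcription read as ONE-Glo luciferase signal from ARE-luc HepG2 reporter cells after 16 hr compound treatment at 37 C, 5% CO2, in assay medium with 1% dialyzed FBS.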

[20] = qHTS assay for small molecule agonists of the antioxidant response element (ARE) signaling pathway measured by Nrf2-dependant transcriptional activity - cell viability counter screen (AID 720653; active means well fitted curve in the direction sought with a large enough effect in the repeat runs; an effect the other way counts as inactive or inconclusive; further: on the % scale 0 is the no-effect control and ±100 the full control effect); conditions: ARE-bla HepG2 viability, CellTiter-Glo ATP luminescence, 16 h; max response: stronger effect = lower value
Summary of the method: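 ARE-bla HepG2 cells treated with compounds for 16 h at 37C; this counter screen measures viability as intracellular ATP by CellTiter-Glo luminescence after 30 min at room temperature.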

Sequence of Peroxisome proliferator-activated receptor gamma (Homo sapiens) (P37231 whole entry, looked up): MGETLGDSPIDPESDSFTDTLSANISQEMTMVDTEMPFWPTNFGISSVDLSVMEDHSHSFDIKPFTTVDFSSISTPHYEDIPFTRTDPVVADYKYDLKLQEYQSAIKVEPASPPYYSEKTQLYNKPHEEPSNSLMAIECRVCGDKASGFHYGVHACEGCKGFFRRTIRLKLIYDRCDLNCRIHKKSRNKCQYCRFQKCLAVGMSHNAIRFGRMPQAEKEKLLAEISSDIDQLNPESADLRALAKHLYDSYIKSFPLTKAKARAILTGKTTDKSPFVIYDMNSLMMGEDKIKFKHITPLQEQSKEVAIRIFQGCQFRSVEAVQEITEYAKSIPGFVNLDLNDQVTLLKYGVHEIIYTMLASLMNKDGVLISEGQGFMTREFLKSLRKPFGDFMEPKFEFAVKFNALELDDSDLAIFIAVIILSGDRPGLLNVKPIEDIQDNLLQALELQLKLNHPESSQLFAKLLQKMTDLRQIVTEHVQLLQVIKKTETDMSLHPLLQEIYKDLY
Sequence of Glucocorticoid receptor (Homo sapiens) (P04150 whole entry, looked up): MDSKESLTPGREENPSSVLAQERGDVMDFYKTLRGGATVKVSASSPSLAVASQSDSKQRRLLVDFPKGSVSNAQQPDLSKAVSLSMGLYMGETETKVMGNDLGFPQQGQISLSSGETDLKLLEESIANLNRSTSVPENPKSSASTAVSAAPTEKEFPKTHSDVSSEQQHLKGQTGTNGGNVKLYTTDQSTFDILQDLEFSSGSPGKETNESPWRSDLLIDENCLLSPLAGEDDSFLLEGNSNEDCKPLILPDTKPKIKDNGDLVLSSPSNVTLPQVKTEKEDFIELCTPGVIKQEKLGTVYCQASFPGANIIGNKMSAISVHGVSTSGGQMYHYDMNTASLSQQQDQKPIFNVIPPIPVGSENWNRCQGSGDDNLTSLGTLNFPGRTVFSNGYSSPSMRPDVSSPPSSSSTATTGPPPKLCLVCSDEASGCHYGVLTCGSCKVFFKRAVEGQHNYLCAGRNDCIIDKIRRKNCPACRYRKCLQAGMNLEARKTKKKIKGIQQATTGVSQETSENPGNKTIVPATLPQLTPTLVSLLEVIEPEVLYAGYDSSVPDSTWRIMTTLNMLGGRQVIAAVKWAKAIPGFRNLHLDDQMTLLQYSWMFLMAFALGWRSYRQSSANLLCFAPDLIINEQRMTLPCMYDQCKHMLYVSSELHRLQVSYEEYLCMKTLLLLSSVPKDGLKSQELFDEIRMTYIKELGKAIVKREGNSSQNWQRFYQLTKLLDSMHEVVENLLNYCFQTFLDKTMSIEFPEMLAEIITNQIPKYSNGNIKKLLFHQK
Sequence of Peroxisome proliferator-activated receptor alpha (Homo sapiens) (Q07869 whole entry, looked up, the tested form may be a part): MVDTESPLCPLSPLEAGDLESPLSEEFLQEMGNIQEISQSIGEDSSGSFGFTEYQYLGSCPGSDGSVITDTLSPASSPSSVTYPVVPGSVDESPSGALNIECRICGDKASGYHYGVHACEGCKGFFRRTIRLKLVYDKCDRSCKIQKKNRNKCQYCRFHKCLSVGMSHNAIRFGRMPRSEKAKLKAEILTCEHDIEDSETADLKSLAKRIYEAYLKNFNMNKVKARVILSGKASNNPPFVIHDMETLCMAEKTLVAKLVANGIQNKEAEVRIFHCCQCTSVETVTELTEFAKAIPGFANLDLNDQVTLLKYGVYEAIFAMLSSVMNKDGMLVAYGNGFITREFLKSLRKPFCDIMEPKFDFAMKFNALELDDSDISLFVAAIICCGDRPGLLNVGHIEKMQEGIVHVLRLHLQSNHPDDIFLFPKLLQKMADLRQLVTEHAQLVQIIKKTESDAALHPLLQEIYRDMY
Sequence of Retinoic acid receptor RXR-alpha (Homo sapiens) (P19793 whole entry, looked up): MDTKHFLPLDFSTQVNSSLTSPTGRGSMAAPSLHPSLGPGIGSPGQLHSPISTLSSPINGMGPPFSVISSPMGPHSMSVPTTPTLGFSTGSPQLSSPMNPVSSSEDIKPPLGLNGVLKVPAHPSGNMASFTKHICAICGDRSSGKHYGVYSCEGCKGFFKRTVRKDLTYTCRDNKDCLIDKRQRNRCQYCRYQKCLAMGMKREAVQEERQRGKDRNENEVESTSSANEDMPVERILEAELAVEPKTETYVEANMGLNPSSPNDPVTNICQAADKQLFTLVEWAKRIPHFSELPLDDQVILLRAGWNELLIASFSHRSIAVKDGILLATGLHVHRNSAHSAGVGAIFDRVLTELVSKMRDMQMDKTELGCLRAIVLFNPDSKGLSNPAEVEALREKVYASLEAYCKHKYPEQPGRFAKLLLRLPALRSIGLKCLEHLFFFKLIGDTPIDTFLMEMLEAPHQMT
Sequence of Nuclear receptor subfamily 1 group I member 2 (Rattus norvegicus) (Q9R1A7 whole entry, looked up): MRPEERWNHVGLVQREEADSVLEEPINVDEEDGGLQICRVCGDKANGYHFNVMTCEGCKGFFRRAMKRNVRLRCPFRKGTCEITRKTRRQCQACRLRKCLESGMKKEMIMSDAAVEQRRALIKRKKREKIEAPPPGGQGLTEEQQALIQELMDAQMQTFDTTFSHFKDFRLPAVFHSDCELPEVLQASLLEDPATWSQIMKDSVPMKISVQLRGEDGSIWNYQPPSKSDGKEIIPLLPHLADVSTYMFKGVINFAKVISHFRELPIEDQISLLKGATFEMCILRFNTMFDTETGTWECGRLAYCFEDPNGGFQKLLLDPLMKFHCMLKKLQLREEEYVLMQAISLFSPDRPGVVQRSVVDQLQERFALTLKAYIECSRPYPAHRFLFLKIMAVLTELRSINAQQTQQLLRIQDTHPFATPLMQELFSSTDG
Sequence of Peroxisome proliferator-activated receptor delta (Homo sapiens) (Q03181 whole entry, looked up): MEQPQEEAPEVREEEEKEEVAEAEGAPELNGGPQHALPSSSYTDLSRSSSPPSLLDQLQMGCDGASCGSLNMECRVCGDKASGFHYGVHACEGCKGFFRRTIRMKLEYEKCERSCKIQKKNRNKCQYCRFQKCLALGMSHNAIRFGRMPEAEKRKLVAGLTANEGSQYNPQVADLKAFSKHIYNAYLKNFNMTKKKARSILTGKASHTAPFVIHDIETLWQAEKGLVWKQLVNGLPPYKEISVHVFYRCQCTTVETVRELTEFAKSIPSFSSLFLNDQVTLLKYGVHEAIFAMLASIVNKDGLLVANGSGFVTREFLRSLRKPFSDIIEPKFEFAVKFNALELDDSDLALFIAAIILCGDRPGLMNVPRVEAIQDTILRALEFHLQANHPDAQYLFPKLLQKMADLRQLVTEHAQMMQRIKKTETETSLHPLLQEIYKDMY
Sequence of Vitamin D3 receptor (Homo sapiens) (P11473 whole entry, looked up): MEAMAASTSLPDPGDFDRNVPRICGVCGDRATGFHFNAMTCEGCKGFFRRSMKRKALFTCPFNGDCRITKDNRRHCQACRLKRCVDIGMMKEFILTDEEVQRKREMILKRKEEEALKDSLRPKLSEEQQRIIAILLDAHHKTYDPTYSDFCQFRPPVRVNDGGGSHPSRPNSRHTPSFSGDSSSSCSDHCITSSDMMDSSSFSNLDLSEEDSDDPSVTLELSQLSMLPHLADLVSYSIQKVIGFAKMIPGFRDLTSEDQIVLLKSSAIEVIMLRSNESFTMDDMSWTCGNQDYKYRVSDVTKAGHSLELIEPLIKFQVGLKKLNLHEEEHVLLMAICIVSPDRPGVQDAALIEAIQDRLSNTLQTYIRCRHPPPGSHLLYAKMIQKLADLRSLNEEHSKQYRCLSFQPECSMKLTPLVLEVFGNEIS
Sequence of Thyroid hormone receptor beta (Homo sapiens) (P10828 whole entry, looked up): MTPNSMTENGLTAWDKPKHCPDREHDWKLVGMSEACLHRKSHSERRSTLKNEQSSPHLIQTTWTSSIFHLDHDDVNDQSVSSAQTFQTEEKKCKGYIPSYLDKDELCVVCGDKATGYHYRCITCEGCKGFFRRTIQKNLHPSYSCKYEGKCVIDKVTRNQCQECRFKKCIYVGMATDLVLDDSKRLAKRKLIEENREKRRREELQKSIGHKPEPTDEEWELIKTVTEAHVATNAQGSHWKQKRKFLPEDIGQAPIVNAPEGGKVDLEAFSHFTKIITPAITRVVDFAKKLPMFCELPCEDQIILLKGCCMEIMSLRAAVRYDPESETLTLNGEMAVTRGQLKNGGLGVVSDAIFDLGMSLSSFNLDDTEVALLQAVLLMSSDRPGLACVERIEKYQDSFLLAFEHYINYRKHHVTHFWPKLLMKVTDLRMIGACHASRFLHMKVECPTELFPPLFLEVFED

CCCCCCCCCCCC[N+](C)(C)C
active: Potency [8] 17.8 µM
-26.8%: max response [3]
inactive: activation [1] -4.8% | Potency [2] | Potency [4] | outcome [5] | Potency [6] | activation [9] 12.8% | activation [10] 9.5% | max response [11] -0.842% | max response [12] -25.6% | Potency [13] | max response [14] -11.2% | outcome [15]
5.9%: max response [7]

CCC(O)OCCCOC (configuration not stated)
inactive: activation [1] -7.43% | Potency [2] | Potency [4] | outcome [16] | outcome [5] | Potency [18] | max response [8] 5.03% | activation [9] -2.25% | activation [10] 0.32% | max response [11] -1.52% | Potency [19] | max response [20] 4.51% | max response [12] -3.1% | Potency [13] | max response [14] 1.86% | outcome [15]
-12.7%: max response [7]
-7.67%: max response [17]
-0.797%: max response [3]

Cc1ccc2c(c1)C(=O)OC2=O
33.6%: max response [3]
-9.63%: max response [7]
inactive: activation [1] -1.62% | Potency [2] | Potency [4] | outcome [16] | outcome [5] | Potency [18] | max response [8] -14.4% | activation [9] -6.05% | activation [10] 2.38% | max response [11] -2.31% | Potency [19] | max response [20] -8.54% | max response [12] -7.63% | Potency [13] | max response [14] 0.0212% | outcome [15]
-13.4%: max response [17]

C1=C/CC/C=C/CC/C=C/CC/1
18.8%: max response [3]
5.63%: max response [7]
inactive: activation [1] 2.01% | Potency [2] | Potency [4] | outcome [16] | outcome [5] | max response [8] -14.4% | activation [9] -6.28% | max response [11] 0.0417% | Potency [19] | max response [20] -8.56% | max response [12] -8.62% | max response [14] 13.1% | outcome [15]

CCOC(=O)[C@H](C)Oc1ccc(Oc2nc3ccc(Cl)cc3o2)cc1
24.7%: max response [3]
inactive: activation [1] 0.281% | Potency [4] | outcome [5] | activation [9] -9.98% | activation [10] 13.7% | max response [11] -1.02% | max response [20] 0.626% | max response [12] -6.11% | Potency [13] | max response [14] -0.698% | outcome [15]

S=C([S-])NCCNC(=S)[S-].S=C([S-])NCCNC(=S)[S-].[Mn+2].[Zn+2]
inactive: outcome [16] | outcome [5] | Potency [6] | activation [10] 0.587% | max response [11] -4.1% | max response [12] 2.96% | max response [14] -11.1%

CCCCCCC(C)OC(=O)COc1nc(F)c(Cl)c(N)c1Cl (configuration not stated)
inactive: outcome [5] | activation [9] -6.58% | max response [11] 25.7% | Potency [19] | max response [12] -29.6%

Nc1ccc(Nc2ccccc2)cc1
-6.58%: max response [7]
inactive: Potency [2] | outcome [16] | max response [8] -27.9% | activation [10] 5.3% | max response [11] -0.422% | max response [20] 14.3% | max response [12] -17.7% | Potency [13] | max response [14] 8.87%
